Measurements as given in ChEMBL document CHEMBL2218924, “A broad activity screen in support of a chemogenomic map for kinase signalling research and drug discovery” (Biochem J, 2013).

Tests used:
[1] = molecular target: Tyrosine-protein kinase SYK (Homo sapiens) (UniProt P43405); details: at 10 µM
[2] = molecular target: T1, Serine/threonine-protein kinase TAO1 (Homo sapiens) (UniProt Q7L7X3); details: at 1 µM
T1 sequence (whole entry): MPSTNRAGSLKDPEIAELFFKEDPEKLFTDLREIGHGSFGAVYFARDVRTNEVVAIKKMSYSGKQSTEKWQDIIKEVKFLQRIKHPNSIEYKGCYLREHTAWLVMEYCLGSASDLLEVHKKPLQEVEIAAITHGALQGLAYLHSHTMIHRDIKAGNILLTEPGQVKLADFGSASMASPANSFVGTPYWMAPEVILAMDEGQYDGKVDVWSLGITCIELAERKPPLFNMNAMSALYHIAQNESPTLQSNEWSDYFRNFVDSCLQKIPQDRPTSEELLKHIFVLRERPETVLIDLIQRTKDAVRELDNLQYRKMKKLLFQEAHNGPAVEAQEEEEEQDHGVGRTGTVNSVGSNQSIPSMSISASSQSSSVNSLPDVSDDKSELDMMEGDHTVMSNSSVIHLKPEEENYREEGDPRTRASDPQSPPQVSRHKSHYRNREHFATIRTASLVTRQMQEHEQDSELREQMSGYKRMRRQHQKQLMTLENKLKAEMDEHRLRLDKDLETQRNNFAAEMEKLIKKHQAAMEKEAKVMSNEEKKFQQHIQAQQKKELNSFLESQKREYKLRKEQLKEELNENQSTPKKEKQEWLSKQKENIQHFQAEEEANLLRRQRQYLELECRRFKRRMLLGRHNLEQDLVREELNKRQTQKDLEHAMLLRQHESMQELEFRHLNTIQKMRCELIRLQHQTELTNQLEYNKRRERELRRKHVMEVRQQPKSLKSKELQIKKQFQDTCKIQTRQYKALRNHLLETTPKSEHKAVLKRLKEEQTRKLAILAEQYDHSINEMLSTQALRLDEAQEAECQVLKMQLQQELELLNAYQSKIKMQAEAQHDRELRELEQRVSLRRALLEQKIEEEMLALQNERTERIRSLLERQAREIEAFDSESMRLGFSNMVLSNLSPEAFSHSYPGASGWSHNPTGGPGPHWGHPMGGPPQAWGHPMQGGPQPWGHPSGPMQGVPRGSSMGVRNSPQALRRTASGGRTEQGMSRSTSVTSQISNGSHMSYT

[3] = molecular target: T1, Serine/threonine-protein kinase TAO1 (Homo sapiens); details: at 10 µM
[4] = molecular target: T2, Serine/threonine-protein kinase TAO2 (Homo sapiens) (UniProt Q9UL54); details: at 1 µM
T2 sequence (whole entry): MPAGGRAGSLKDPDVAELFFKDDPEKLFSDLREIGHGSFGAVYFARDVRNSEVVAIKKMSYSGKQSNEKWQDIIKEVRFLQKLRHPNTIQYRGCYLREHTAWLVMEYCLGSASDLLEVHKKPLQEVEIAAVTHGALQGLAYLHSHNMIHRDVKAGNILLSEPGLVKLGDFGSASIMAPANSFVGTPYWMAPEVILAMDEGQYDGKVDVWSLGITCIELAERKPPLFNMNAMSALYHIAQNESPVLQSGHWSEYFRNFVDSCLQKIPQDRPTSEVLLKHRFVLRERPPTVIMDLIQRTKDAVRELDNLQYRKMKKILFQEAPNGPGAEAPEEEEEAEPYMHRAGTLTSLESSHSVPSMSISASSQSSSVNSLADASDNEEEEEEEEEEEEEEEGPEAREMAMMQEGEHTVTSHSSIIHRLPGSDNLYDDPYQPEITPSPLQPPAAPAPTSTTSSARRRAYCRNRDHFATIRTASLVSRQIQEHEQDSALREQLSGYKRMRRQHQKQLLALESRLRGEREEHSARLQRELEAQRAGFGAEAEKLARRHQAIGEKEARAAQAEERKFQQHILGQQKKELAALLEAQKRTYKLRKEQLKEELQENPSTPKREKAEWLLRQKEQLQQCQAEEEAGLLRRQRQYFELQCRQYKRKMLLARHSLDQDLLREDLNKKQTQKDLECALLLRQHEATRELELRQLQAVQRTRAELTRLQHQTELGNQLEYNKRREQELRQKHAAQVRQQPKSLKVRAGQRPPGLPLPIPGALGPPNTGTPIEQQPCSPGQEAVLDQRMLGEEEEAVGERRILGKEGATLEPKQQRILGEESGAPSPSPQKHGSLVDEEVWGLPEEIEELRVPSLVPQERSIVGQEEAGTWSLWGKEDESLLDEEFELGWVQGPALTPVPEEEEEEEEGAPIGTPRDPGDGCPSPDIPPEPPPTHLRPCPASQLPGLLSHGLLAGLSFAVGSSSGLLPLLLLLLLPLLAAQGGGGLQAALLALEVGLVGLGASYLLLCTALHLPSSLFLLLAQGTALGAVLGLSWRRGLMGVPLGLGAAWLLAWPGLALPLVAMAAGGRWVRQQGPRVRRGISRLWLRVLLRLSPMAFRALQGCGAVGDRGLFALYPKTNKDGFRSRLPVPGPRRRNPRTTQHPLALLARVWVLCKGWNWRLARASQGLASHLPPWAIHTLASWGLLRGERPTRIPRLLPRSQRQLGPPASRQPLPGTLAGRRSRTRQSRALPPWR

[5] = molecular target: T2, Serine/threonine-protein kinase TAO2 (Homo sapiens); details: at 10 µM
[6] = molecular target: T3, Serine/threonine-protein kinase TAO3 (Homo sapiens) (UniProt Q9H2K8); details: at 1 µM
T3 sequence (whole entry): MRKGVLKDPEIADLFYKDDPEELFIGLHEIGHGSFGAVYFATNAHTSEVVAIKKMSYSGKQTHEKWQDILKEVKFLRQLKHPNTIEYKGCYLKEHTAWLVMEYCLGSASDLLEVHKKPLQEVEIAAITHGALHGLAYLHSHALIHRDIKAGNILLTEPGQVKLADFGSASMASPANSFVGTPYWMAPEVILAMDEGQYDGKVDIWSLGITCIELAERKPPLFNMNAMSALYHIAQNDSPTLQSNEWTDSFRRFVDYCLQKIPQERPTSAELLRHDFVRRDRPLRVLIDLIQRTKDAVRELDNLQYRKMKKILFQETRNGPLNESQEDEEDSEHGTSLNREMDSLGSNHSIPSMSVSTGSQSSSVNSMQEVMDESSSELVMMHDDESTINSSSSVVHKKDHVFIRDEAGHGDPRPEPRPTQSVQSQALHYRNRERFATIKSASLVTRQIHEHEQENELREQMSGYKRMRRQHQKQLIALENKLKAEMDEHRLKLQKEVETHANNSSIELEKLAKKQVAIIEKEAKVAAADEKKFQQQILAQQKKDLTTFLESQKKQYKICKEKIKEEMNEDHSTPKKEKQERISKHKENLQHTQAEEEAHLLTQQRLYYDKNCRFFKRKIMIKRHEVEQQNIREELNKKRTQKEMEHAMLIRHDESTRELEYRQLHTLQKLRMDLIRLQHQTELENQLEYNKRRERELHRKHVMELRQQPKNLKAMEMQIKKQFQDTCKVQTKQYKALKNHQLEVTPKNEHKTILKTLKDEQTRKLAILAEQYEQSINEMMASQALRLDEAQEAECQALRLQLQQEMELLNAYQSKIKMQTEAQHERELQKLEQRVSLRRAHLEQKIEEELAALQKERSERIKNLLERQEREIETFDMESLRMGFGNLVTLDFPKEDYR

[7] = molecular target: T4, Serine/threonine-protein kinase TBK1 (Homo sapiens) (UniProt Q9UHD2); details: at 10 µM
T4 sequence (whole entry): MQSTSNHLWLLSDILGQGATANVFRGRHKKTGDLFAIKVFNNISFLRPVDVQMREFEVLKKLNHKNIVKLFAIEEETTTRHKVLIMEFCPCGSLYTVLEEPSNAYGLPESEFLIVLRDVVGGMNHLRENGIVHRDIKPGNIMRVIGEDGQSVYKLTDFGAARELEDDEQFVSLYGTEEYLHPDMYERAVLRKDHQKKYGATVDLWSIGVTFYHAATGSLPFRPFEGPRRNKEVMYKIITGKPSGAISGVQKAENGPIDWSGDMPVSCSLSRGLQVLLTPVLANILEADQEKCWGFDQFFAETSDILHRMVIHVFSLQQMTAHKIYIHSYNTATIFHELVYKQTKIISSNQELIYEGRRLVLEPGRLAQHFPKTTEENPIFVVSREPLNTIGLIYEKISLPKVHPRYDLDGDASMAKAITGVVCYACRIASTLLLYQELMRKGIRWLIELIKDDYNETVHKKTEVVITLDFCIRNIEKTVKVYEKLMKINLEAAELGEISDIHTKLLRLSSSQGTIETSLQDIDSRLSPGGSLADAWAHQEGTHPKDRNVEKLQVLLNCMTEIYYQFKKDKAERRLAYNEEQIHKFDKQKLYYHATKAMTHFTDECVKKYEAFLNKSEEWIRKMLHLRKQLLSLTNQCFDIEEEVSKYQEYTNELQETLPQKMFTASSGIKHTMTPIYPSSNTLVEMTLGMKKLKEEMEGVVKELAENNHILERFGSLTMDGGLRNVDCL

[8] = molecular target: T5, TGF-beta receptor type-1 (Homo sapiens) (UniProt P36897); details: at 1 µM
T5 sequence (whole entry): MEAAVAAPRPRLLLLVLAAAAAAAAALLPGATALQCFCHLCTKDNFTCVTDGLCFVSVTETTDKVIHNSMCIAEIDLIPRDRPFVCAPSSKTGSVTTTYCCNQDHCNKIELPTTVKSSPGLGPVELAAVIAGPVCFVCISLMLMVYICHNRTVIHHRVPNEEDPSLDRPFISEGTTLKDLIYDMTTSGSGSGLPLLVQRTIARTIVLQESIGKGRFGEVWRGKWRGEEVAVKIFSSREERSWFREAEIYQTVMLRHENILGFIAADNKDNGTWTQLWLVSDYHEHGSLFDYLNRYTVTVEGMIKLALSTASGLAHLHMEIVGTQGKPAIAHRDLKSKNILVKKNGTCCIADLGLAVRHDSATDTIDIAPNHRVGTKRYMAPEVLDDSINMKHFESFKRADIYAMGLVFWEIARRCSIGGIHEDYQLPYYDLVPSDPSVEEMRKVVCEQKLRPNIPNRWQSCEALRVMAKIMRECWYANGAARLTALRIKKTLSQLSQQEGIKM

[9] = molecular target: T5, TGF-beta receptor type-1 (Homo sapiens); details: at 10 µM
[10] = molecular target: Insulin-like growth factor 1 receptor (Homo sapiens) (UniProt P08069); details: at 1 µM
Insulin-like growth factor 1 receptor (Homo sapiens), sequence (P08069 31-736 limits assumed): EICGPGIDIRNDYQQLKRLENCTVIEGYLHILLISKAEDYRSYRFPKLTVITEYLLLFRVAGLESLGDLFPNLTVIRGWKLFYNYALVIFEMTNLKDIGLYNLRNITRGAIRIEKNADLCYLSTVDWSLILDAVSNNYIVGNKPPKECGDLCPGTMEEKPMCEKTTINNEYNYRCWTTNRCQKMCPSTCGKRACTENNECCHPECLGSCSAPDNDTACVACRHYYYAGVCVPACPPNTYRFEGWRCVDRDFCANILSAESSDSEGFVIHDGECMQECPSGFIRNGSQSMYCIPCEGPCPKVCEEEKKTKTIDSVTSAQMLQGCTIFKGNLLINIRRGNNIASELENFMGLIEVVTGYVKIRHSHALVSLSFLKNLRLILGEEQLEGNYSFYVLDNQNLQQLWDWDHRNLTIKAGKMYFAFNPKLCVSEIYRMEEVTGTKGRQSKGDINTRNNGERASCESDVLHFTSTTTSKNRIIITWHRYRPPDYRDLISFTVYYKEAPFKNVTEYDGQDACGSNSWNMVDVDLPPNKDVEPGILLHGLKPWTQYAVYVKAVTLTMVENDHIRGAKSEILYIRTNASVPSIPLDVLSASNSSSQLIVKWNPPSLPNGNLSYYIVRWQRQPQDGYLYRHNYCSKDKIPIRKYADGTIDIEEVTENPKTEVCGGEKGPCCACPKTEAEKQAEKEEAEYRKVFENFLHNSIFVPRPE
Insulin-like growth factor 1 receptor (Homo sapiens), sequence (P08069 741-1367 limits assumed): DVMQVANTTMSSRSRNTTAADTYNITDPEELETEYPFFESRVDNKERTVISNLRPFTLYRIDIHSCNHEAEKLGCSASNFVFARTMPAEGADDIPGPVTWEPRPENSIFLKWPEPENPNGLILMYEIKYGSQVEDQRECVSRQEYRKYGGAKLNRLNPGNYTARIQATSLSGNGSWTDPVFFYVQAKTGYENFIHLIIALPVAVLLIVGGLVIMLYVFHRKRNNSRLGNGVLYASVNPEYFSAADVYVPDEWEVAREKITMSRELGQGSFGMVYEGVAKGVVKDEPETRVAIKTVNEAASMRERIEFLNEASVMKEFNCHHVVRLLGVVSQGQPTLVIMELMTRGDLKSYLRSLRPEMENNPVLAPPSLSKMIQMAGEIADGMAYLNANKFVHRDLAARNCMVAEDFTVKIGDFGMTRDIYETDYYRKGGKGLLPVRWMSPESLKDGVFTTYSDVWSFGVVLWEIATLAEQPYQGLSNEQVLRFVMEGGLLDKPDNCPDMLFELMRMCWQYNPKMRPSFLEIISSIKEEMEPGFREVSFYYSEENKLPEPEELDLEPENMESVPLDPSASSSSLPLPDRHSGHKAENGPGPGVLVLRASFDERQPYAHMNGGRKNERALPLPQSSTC

[11] = molecular target: Insulin receptor (Homo sapiens) (UniProt P06213); details: at 1 µM
Insulin receptor (Homo sapiens), sequence (P06213 28-758 limits assumed): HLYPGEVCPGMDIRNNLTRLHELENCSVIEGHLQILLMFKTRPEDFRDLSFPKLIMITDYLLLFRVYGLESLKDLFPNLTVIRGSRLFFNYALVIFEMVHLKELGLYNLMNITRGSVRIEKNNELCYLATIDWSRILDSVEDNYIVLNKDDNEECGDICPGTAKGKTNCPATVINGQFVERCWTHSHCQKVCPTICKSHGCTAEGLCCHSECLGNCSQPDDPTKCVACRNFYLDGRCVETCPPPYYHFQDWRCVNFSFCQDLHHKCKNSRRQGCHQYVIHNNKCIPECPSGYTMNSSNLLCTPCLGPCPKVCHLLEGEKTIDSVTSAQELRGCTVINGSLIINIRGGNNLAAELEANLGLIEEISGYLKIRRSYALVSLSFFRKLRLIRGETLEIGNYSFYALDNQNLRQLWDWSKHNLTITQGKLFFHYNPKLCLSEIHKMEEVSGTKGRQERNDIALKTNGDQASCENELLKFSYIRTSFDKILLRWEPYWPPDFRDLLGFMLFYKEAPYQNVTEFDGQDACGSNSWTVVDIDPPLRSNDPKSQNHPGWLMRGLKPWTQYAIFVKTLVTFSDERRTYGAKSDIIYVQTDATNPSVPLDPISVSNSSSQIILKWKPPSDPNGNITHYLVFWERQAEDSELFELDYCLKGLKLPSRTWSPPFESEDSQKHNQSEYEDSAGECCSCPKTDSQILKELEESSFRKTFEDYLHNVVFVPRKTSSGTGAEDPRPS
Insulin receptor (Homo sapiens), sequence (P06213 763-1382 limits assumed): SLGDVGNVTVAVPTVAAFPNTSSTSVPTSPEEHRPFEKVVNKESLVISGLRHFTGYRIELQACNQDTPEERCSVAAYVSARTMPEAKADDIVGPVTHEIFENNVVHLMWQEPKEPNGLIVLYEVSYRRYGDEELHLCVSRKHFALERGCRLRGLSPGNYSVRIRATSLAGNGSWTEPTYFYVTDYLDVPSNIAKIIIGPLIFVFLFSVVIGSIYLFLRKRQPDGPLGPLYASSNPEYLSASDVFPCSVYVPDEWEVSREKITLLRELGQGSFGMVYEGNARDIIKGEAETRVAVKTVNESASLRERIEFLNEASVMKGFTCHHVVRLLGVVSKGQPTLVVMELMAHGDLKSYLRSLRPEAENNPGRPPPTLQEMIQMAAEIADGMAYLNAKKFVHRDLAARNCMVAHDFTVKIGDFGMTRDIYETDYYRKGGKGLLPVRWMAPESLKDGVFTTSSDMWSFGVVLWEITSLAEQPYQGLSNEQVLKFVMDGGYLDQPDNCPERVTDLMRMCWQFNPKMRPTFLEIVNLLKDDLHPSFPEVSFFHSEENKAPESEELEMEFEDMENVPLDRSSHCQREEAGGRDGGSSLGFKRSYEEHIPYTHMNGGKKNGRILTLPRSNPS

COc1cc2ncnc(Nc3cccc(Cl)c3)c2cc1OC
residual activity [1]: 71%
residual activity [2]: 102%
residual activity [3]: 76%
residual activity [4]: 113%
residual activity [5]: 86%
residual activity [6]: 102%
residual activity [7]: 59%
residual activity [8]: 100%
residual activity [9]: 103%
residual activity [10]: 115%
residual activity [11]: 110%
